Screens as filed in PubChem BioAssay.
Only a selection was taken, and hits are over-represented in it overall.
RE007 growth inh: less growth of the S. pombe RE007 Vpr strain. S. pombe RE007 Vpr strain, BacTiter-Glo ATP luminescence, 24 h. Potency, µM (series often up to 92.2 µM), for the others: at the highest dose activity change, negative = less growth, usual class: inhibitors. 360,000 compounds, 0.21% hits. AID 651644; active = well fitted falling curve with a large enough effect; inconclusive = small, poorly fitted or top-dose-only effect; inactive = no such curve, though single readings can be large or run the other way; also: potency is read from the fitted curve at half-maximal effect; % is scaled to controls: 0 for no effect and ±100 for the full control effect; nearly all actives have a fitted effect of over 50% in size
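Fission yeast strain RE007, carrying one chromosomally integrated HIV-1 vpr copy, was seeded at OD 0.01 in PMG+AL medium with 23 nL pinned compound. After 24 h at 30 °C and 99% humidity, viability was read by BacTiter-Glo luminescence.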
Shiga inhibitor: blocks Shiga toxin action in Vero cells. Vero cells, Shiga toxin protein synthesis inhibition reporter. 290,000 compounds, 9.2% hits. AID 2315. inhibition, % at 38.7 µM; in the data active = inhibition mostly above about 28%, no sharp cut-off; inactive = mostly below about 43%; also: 0% is about no effect
Giardia FBPA inh: Giardia lamblia aldolase inhibition; purified Giardia FBPA; Potency, µM (highest dose often 59.6 µM), for the others: at the highest dose activity, negative = inhibition, most hits filed as inhibitors; 290,000 compounds, 0.71% hits; also: potency is read from the fitted curve at half-maximal effect; % is scaled to controls: 0 for no effect and ±100 for the full control effect; nearly all actives have a fitted effect of over 55% in size
Target sequence (A8B2U2 whole entry, looked up): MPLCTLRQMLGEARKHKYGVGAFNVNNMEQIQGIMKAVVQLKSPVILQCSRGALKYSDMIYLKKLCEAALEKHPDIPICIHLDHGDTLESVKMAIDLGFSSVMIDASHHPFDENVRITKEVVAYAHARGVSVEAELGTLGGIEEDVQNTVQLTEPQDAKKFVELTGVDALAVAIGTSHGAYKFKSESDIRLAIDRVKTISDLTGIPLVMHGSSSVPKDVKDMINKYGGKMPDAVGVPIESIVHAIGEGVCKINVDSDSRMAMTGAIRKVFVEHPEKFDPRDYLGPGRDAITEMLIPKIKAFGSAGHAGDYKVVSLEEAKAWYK
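40 nM FBPA preincubated 10 min at RT with compound (up to 57.5 uM final), then substrate plus GAPDH/TPI/NAD/arsenate coupling and diaphorase/resazurin added. Fluorescence read after 20 min at RT, 525/598 nm.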
Cycloheximide cs: counter-screen for Shiga toxin inhibitors: cycloheximide protein synthesis inhibition; max response, %; AID 2314; 300,000 compounds, 12% hits; cell reporter, cycloheximide protein synthesis inhibition counterscreen; in the data active = max response mostly above about 13%, no sharp cut-off; inactive = mostly below about 14%; also: read at 38.3 µM for the half of the compounds with a filed dose; 0% is about no effect
Tb PYK inh: blocks Trypanosoma brucei pyruvate kinase. Q57TT1. TbPYK enzyme, Kinase-Glo Plus ATP luminescence, 45 min. Potency, µM (series often up to 76.8 µM), inactives show at the top dose activity, negative = inhibition, most hits filed as inhibitors. 410,000 compounds, 0.12% hits; also: potency is read from the fitted curve at half-maximal effect; % is scaled to controls: 0 for no effect and ±100 for the full control effect; nearly all actives have a fitted effect of over 50% in size
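Assay buffer: 50 mM TEA pH 7.2, 100 mM KCl, 10 mM MgCl2, 0.05% BSA, 0.01% Tween-20. Pyruvate kinase from T. brucei plus substrate met compound, then ADP (130 uM final). Luminescence was read post 45 min RT.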
LmPK inh: inhibitors of Leishmania mexicana pyruvate kinase; Q27686; purified LmPK, Kinase-Glo ATP luminescence, 1 h; Potency, µM (doses to about 57.5 µM), without a hit: at the top dose activity change, negative = inhibition, usual class: inhibitors; 290,000 compounds, 0.37% hits; also: potency is read from the fitted curve at half-maximal effect; % is scaled to controls: 0 for no effect and ±100 for the full control effect
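qHTS format; LmPK 0.1 nM; substrates PEP 0.5 mM and ADP 0.1 mM. One-hour room-temperature incubation, then coupled luciferase luminescence; 0.5 nM enzyme wells mark activation.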
The depositor's hits bear a star; [ ] = dose if it differs, or a comment. Unless noted, calls follow the shape of the dose curve; as a rule, active = well fitted curve in the direction sought with a large enough effect; inconclusive = small, poorly fitted or top-dose-only effect, or another doubt; inactive = no such curve, though single readings can be large; an effect the other way counts as inactive or inconclusive.

Results for O=c1c2cc3c(=O)n(-c4ccccc4O)c(=O)c3cc2c(=O)n1-c1ccccc1O ?
RE007 growth inh: -25%; Shiga inhibitor: 106*; Giardia FBPA inh: -9%; Cycloheximide cs: 27*; Tb PYK inh: -4%; LmPK inh: -5%

What do the screens show for `Nc1nc(N)c2cc([N+](=O)[O-])ccc2n1`?
RE007 growth inh: 9%; Tb PYK inh: -3%

What do the screens show for `O=C(C1CC1)N1CCN(c2nc3ccccc3s2)CC1`?
RE007 growth inh: -5%; Shiga inhibitor: 132*; Giardia FBPA inh: 3%; Cycloheximide cs: 33*; Tb PYK inh: 2%; LmPK inh: -7%

How did N#Cc1c(/N=C/c2cc3ccccc3s2)sc2c1CCC2 do in these assays?
RE007 growth inh: 7%; Shiga inhibitor: 33*; Giardia FBPA inh: -10%; Cycloheximide cs: 20*; Tb PYK inh: -13%; LmPK inh: 1%

Results for COc1ccccc1CNC(=O)CS(=O)(=O)Cc1nc(-c2ccccc2C)oc1C ?
Tb PYK inh: 0%

What do the screens show for `Cc1nc2ccc(NC(=O)c3ccc(Cl)nc3)cc2s1`?
RE007 growth inh: -10%; Shiga inhibitor: 24; Giardia FBPA inh: -7%; Cycloheximide cs: 18*; Tb PYK inh: 0%; LmPK inh: -1%

Results for COC(=O)[C@@]12C[C@@H](CC(=O)NCCC(C)C)C(=O)N(Cc3cccc4ccccc34)C1=CCC(C)(C)C2 ?
RE007 growth inh: 10%

How did COC(=O)c1sccc1NC(=O)COc1ccccc1Cl do in these assays?
RE007 growth inh: -26%; Shiga inhibitor: active; Giardia FBPA inh: 7%; Cycloheximide cs: 33*; Tb PYK inh: 0%; LmPK inh: -17%

What do the screens show for `CCCCN(C)C(=O)c1ccc2c(c1)NC(=O)C(CC(C)C)N2` (stereo not drawn)?
Tb PYK inh: 0%

What do the screens show for `O=C(Nc1ccc2ncccc2c1)Nc1ccc2ncccc2c1`?
Shiga inhibitor: 47*; Giardia FBPA inh: -4%; Cycloheximide cs: 19*; Tb PYK inh: -3%; LmPK inh: 5%

How did COc1cccc2sc(Nc3nnc(-c4ccccc4Cl)o3)nc12 do in these assays?
RE007 growth inh: -17%; Shiga inhibitor: -3; Giardia FBPA inh: inconclusive; Cycloheximide cs: 0; Tb PYK inh: 2%; LmPK inh: -1%

What do the screens show for `CC(C)(C)S(=O)N1Cc2cc(C(=O)N3CCOCC3)nc(-c3cccc(Br)c3)c2[C@@H]1CCO` (stereo partly drawn)?
RE007 growth inh: -2%; Tb PYK inh: -8%

What do the screens show for `Cc1ccc(Cc2nc3ccccc3[nH]2)cc1`?
RE007 growth inh: -11%; Shiga inhibitor: 31; Giardia FBPA inh: -4%; Cycloheximide cs: 8; Tb PYK inh: 2%; LmPK inh: 0%

What do the screens show for `C[C@H](CO)N1C[C@H](C)[C@@H](CN(C)Cc2ccc(Cl)c(Cl)c2)OCc2cnnn2CCCC1=O`?
RE007 growth inh: -10%; Tb PYK inh: -6%

How did O=C(Cc1ccccc1)N/N=C/c1ccc2c(c1)OCO2 do in these assays?
RE007 growth inh: -12%; Shiga inhibitor: 72*; Giardia FBPA inh: 8%; Cycloheximide cs: 34*; Tb PYK inh: -16%; LmPK inh: 2%

How did Nc1ccc2nc(SCc3ccc([N+](=O)[O-])cc3)sc2c1 do in these assays?
RE007 growth inh: 13%; Shiga inhibitor: 45; Giardia FBPA inh: -10%; Cycloheximide cs: 28*; Tb PYK inh: -28%; LmPK inh: 4%

What do the screens show for `CSC1=NSC2=NC(=O)/C(=C\c3coc4ccccc4c3=O)C(=N)N12`?
RE007 growth inh: 28µM*; Shiga inhibitor: -7; Giardia FBPA inh: 7%; Cycloheximide cs: -2; Tb PYK inh: -8%; LmPK inh: 5%

Results for S=C(Nc1ccccc1)Nc1ccc(Br)cn1 ?
RE007 growth inh: -5%; Shiga inhibitor: 22; Giardia FBPA inh: -1%; Cycloheximide cs: -2; Tb PYK inh: -6%; LmPK inh: 3%

Results for CC(C(=O)Nc1ccccc1)n1nnc2sc3c(c2c1=O)CCCC3 (stereo not drawn) ?
Tb PYK inh: -7%

How did O=C(N/N=C/c1ccccn1)c1ccc(N/N=C/c2ccccn2)cc1 do in these assays?
RE007 growth inh: 9%; Shiga inhibitor: 63*; Giardia FBPA inh: inconclusive; Cycloheximide cs: 29*; Tb PYK inh: -8%; LmPK inh: -5%

What do the screens show for `Nc1nc(N)c2c(ccc3c2ccn3Cc2cccc([N+](=O)[O-])c2)n1`?
RE007 growth inh: 5.6µM*; Tb PYK inh: 1%

What do the screens show for `O=C(/C=C/NCc1cccnc1)c1ccc(-c2ccccc2)cc1`?
RE007 growth inh: -28%; Shiga inhibitor: 91*; Giardia FBPA inh: 8%; Cycloheximide cs: 33*; Tb PYK inh: -5%; LmPK inh: -5%

Results for O=C(Nc1ccc(OCc2cc(=O)n3ccccc3n2)cc1)c1ccccc1Cl ?
Tb PYK inh: -4%

What do the screens show for `Cc1cc2cc(CCNC(=O)c3cccs3)c(=O)[nH]c2cc1C`?
RE007 growth inh: 10%; Shiga inhibitor: 54*; Giardia FBPA inh: 4%; Cycloheximide cs: 31*; Tb PYK inh: -1%; LmPK inh: 1%

What do the screens show for `Cc1ccc(SCC(=O)NCC2CCCO2)cc1` (stereo not drawn)?
RE007 growth inh: -2%; Shiga inhibitor: 28; Giardia FBPA inh: -1%; Cycloheximide cs: 13; Tb PYK inh: -7%; LmPK inh: 1%

How did COc1nc(NCc2ccco2)nc(N2CCC(C)CC2)n1 do in these assays?
RE007 growth inh: 0%; Shiga inhibitor: 16; Giardia FBPA inh: 3%; Cycloheximide cs: -3; Tb PYK inh: 2%; LmPK inh: 2%

What do the screens show for `COc1ccc(CN(C)C(=O)[C@H](Cc2ccccc2)NC(=O)c2ccco2)c(OC)c1`?
RE007 growth inh: 8%; Tb PYK inh: -11%

What do the screens show for `C=CCNC(=O)COCc1cc(-c2ccc3c(c2)OCO3)on1`?
RE007 growth inh: 13%; Shiga inhibitor: 39*; Giardia FBPA inh: 11%; Cycloheximide cs: 27*; Tb PYK inh: 1%; LmPK inh: 5%

What do the screens show for `Cn1c(NC(=O)CCc2ccccc2)cc(=O)n(C)c1=O`?
RE007 growth inh: 14%; Shiga inhibitor: 70*; Giardia FBPA inh: 7%; Cycloheximide cs: 43*; Tb PYK inh: 0%; LmPK inh: -1%
